Measurements: PubChem BioAssay (Tox21)
Records with an inconclusive call do not appear. Where a call stands in place of a potency, no number is given. Activity calls are given as the source filed them. Unless noted, calls follow the shape of the dose curve; as a rule, active = well fitted curve in the direction sought with a large enough effect in the repeat runs; inconclusive = weak or mixed curves; inactive = no such curve, though single readings can be large; an effect the other way counts as inactive or inconclusive.

What was measured:
[1] = qHTS assay to identify small molecule antagonists of the estrogen related receptor (ERR) signaling pathway from Tox21 library - cell viability counter screen (AID 1224834); also: nearly all actives have a fitted effect of over 30% in size
Procedure, shortened: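 Seeded ERR cells were rested 6 h at 37 C/5% CO2 before compounds, positive and negative controls or DMSO were added. Incubation continued for 17.5 h, and viability was then quantified by CellTiter-Fluor fluorescence.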

[2] = biological target: Luciferin 4-monooxygenase (Photinus pyralis) (UniProt P08659); experiment: qHTS assay to identify small molecule inhibitors of firefly luciferase (AID 1224835); also: series mostly up to about 120 µM; nearly all actives have a fitted effect of over 25% in size
Procedure, shortened: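 Biochemical qHTS: compounds run as interplate titrations against purified firefly enzyme, with D-luciferin and ATP each at its KM concentration. Light output recorded by CCD imaging.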

[3] = qHTS assay to identify small molecule agonists of the constitutive androstane receptor (CAR) signaling pathway - cell viability counter screen (AID 1224836); also: series mostly up to about 92 µM; nearly all actives have a fitted effect of over 45% in size
Procedure, shortened: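 Cell viability multiplexed with the CAR agonist screen: CellTiter-Fluor fluorescence after 23 hr at 37 C. HepG2-CYP2B6-hCAR cells got compounds at 15 concentrations with PK11195 at 0.75 uM final.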

[4] = qHTS assay to identify small molecule antagonists of the constitutive androstane receptor (CAR) signaling pathway - cell viability counter screen (AID 1224837); also: series mostly up to about 92 µM; nearly all actives have a fitted effect of over 45% in size
Procedure, shortened: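 To flag cytotoxic false antagonists, HepG2 hCAR/CYP2B6-2.2kb cells were treated 23 hr with 15-concentration compound series and 50 nM CITCO at 37 C/5% CO2; CellTiter-Fluor fluorescence was the measured end point.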

[5] = biological target: Nuclear receptor subfamily 1 group I member 3 (Homo sapiens) (UniProt Q14994); experiment: qHTS assay to identify small molecule agonists of the constitutive androstane receptor (CAR) signaling pathway (AID 1224839); also: nearly all actives have a fitted effect of over 15% in size; also: potency is read from the fitted curve at half-maximal effect
Procedure, shortened: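 Luminescent ONE-Glo read-out after 24 hr, 37 C exposure of double-stable HepG2-CYP2B6-hCAR reporter cells to a 15-point compound series, in the presence of 0.75 uM PK11195 (final).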

[6] = qHTS assay to identify small molecule antagonists of the estrogen related receptor signaling pathway with the pleiotropic PPARgamma coactivator (PGC) from Tox21 10K library - cell viability counter screen (AID 1224840; active = well fitted cell-killing curve with a large enough effect in the repeat runs, not every such curve was filed as active; also: nearly all actives have a fitted effect of over 40% in size)
Procedure, shortened: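 Seeded PGC/ERR cells (2,000/well, 6 h, 37 C/5% CO2) get compound by pin tool; 17.5 h incubation at 37 C; CellTiter-Fluor added, 30 min, fluorescence measured.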

[7] = biological target: Thyrotropin receptor (Homo sapiens) (UniProt P16473); experiment: qHTS assay to identify small molecule agonists of the thyroid stimulating hormone receptor (TSHR) signaling pathway (AID 1224843; calls by dose curve; also: nearly all actives have a fitted effect of over 45% in size)
Procedure, shortened: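 HEK293/TSHR, 800 cells/well; cpd 30 min RT; add cAMP-d2 + anti-cAMP-cryptate, 1 h RT; fluorescence read on plate reader. 15-pt titration, n=3.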

[8] = qHTS assay to identify small molecule antagonists of the estrogen related receptor signaling pathway with the pleiotropic PPARgamma coactivator (PGC) from Tox21 10K library (AID 1224841; call rule not given here; also: series mostly up to about 92 µM; actives are mostly falling curves and most rising ones were filed inactive; nearly all actives have a fitted effect of over 50% in size)
Procedure, shortened: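 Test chemicals dissolved in DMSO were applied to pre-incubated (6 h) PGC/ERR cells at 2,000 cells/well for an 18 h, 37 C treatment; reporter luminescence was then read using One-Glo.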

[9] = qHTS assay to identify small molecule agonists of the estrogen related receptor signaling pathway with the pleiotropic PPARgamma coactivator (PGC) from Tox21 10K library (AID 1224842); also: nearly all actives have a fitted effect of over 15% in size
Procedure, shortened: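 PGC/ERR reporter cell line, 2,000 cells per well, incubated 6 h at 37 C before 23 nL compound in DMSO was added. After 18 h at 37 C, One-Glo luminescence read following 30 min at room temperature.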

[10] = biological target: Nuclear receptor subfamily 1 group I member 3 (Homo sapiens) (UniProt Q14994); experiment: qHTS assay to identify small molecule antagonists of the constitutive androstane receptor (CAR) signaling pathway (AID 1224838);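 also: HepG2 cells stably expressing hCAR with CYP2B6 luciferase reporter stimulated by CITCO; nearly all actives have a fitted effect of over 40% in size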
Procedure, shortened: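 Human hepatoma HepG2 cells expressing hCAR and a CYP2B6 promoter (2.2 kb) luciferase construct; compound titration (15 points) with 50 nM CITCO final, 24 h at 37 C/5% CO2; luminescence via ONE-Glo after 30 min at room temperature.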

Thyrotropin receptor (Homo sapiens), sequence (P16473 whole entry, looked up): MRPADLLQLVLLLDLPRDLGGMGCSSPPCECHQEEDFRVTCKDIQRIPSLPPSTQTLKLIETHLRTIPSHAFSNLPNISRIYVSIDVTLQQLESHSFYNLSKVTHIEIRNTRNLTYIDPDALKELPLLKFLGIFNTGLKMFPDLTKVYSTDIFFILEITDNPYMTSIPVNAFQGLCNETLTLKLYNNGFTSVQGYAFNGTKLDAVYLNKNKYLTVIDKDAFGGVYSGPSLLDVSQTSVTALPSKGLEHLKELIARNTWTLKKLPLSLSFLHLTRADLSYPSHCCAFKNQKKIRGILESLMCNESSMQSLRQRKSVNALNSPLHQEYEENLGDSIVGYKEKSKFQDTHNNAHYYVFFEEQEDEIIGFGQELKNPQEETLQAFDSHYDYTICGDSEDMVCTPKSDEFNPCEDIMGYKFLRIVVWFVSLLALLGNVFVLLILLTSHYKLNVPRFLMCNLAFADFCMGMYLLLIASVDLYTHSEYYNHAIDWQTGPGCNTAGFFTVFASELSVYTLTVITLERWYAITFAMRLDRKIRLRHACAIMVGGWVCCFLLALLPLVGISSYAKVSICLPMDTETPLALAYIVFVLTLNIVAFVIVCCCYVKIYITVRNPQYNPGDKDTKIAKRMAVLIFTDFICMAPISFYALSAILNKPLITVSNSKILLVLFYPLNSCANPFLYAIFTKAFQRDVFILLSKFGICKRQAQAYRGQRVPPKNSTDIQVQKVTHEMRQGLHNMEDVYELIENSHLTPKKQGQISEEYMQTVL
Luciferin 4-monooxygenase (Photinus pyralis), sequence (P08659 whole entry, looked up): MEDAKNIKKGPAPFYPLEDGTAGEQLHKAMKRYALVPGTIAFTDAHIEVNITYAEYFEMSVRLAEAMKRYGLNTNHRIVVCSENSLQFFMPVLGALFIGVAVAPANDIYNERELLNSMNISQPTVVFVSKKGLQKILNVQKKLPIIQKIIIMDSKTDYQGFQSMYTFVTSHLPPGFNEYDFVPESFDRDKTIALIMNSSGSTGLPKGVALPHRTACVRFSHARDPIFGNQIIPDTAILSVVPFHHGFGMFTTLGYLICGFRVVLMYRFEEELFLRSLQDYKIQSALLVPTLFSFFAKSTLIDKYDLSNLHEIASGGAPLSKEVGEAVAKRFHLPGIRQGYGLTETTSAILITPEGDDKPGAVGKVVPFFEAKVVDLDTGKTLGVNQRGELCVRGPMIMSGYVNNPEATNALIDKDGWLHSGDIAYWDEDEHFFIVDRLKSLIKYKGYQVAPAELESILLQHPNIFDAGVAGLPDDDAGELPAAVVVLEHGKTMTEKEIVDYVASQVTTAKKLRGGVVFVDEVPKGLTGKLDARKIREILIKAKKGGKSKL
Nuclear receptor subfamily 1 group I member 3 (Homo sapiens), sequence (Q14994 whole entry, looked up): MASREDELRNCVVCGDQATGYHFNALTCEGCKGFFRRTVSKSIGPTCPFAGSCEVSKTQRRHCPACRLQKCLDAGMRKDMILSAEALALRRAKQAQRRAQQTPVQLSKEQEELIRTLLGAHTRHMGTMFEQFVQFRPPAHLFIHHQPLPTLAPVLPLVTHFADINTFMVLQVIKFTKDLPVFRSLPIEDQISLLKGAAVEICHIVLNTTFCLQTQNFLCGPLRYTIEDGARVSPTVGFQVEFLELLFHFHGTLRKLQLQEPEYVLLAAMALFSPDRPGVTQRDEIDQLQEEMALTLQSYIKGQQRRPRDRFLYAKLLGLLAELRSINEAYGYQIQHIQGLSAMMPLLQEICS

| Compound | Potency [1] | Potency [2] | Potency [3] | Potency [4] | Potency [5] | Potency [6] | Potency [7] | Potency [8] | Potency [9] | Potency [10] |
| --- | --- | --- | --- | --- | --- | --- | --- | --- | --- | --- |
| CN1CCC[C@@H]1Cc1c[nH]c2ccc(CCS(=O)(=O)c3ccccc3)cc12 | inactive | inactive | inactive | inactive | inactive | inactive | inactive | – | – | – |
| CCCC1CCC(=O)O1 (stereo not drawn) | inactive | inactive | inactive | inactive | inactive | inactive | inactive | – | – | – |
| CCC/C=C/CO | inactive | inactive | – | inactive | inactive | inactive | inactive | – | – | – |
| COc1ccccc1N1CCN(CCCNc2cc(=O)n(C)c(=O)n2C)CC1 | inactive | inactive | – | inactive | inactive | inactive | – | inactive | inactive | – |
| C=C(C)C(=O)OCCOP(=O)(O)O | inactive | inactive | – | inactive | inactive | inactive | inactive | – | – | inactive |
| O=C(O)C(=O)Cc1c[nH]c2ccccc12 | inactive | – | inactive | inactive | 30.6 µM (active) | inactive | inactive | – | – | inactive |
| CCCCCCCCCC/C=C/C#N | inactive | inactive | – | inactive | inactive | inactive | – | inactive | inactive | – |
